The list is not random: actives were taken first. Their share in the collection is about 1.1%.
PINK1 expr mod: A Quantitative High throughput Screen to Identify Chemical Modulators of PINK1 Expression; PINK1 immunofluorescence, high-content cytometry, 24 h; AID 624263, 2012; hit rate 0.2% among 410,000; Potency, µM (top dose mostly 76.6 µM), inactives show at the top dose activation (PINK1 increase), usual class: activators; active = well fitted activation curve with a large enough effect; inconclusive = small, poorly fitted or top-dose-only effect; cell line not stated here; note: potency is the fitted concentration of half-maximal effect; % of control where 0% means no effect; nearly all actives have a fitted effect of over 65% in size
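Stable cell line, 250 cells/well, 12 h attachment; compounds pinned at 5 concentrations, 24 h; CCCP control. Fixed with nuclear dye, primary antibodies 12 h at 10 degrees C, secondary plus cell stain; laser-scanning cytometer read.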
TrxR1 substrate: qHTS Assay for Substrates of Mammalian Selenoprotein Thioredoxin Reductase 1 (TrxR1): qHTS; Thioredoxin reductase 1, cytoplasmic (Rattus norvegicus), O89049; purified TrxR1 substrate turnover, NADPH consumption readout; Potency, µM (highest dose often 114 µM), without a hit: at the highest dose activity change, negative = substrate turnover; hit rate 0.01% among 390,000; AID 588456, 2011; note: potency is the fitted concentration of half-maximal effect; % is set by controls: 0 for no effect and ±100 for the full control effect; nearly all actives have a fitted effect of over 50% in size
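Rat TrxR1, dispensed at 90 nM, was prereduced with 400 uM NADPH (final) for 5 min at ~22 deg C, then incubated with compound 15 min before 400 uM selenite. A first-read NADPH fluorescence drop versus no-compound background flagged substrates.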
TrxR1 inh: qHTS Assay for Inhibitors of Mammalian Selenoprotein Thioredoxin Reductase 1 (TrxR1): qHTS. Thioredoxin reductase 1, cytoplasmic (Rattus norvegicus), O89049. recombinant rTrxR1, NADPH fluorescence consumption, selenite substrate. Potency, µM (titrated, usually from 114 µM), for inactives: at the top dose activity change, negative = inhibition, actives largely listed as inhibitors. hit rate 1% among 390,000; note: potency is the fitted concentration of half-maximal effect; % is set by controls: 0 for no effect and ±100 for the full control effect; nearly all actives have a fitted effect of over 65% in size
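Rat TrxR1 (90 nM in the dispensed reagent) was pre-reduced with 400 uM NADPH for 5 min at room temperature, then incubated with compound for 15 min. After 400 uM selenite was added, NADPH fluorescence (Ex 340/Em 450 nm) was followed for 8 min.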
miR-21 reporter: qHTS Assay for Modulators of miRNAs and/orActivators of miR-21; HeLa miR-21 FLuc reporter, luciferase, 48 h; Potency, µM (series often up to 38.3 µM), inactives show at the highest dose activity change, positive = activation, hits mostly activators; 340,000 tested, under 10 active; AID 2288, 2010;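 note: % of control where 0% means no effect; miR-21 action dims this reporter so a rising signal means less miR-21 action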
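Using DMEM plus 10% FBS, HeLa miR-21-FLuc cells are incubated with test compounds (final up to about 40uM) for 48 hours; firefly luciferase signal is then imaged following reagent-mediated lysis.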
GALK inh: qHTS Assay for Inhibitors of Human Galactokinase (GALK). P51570. Purified GALK, Kinase-Glo residual ATP luminescence. Potency, µM (doses to about 57.5 µM), inactives show at the highest dose activity change, negative = inhibition, usual class: inhibitors. hit rate 0.007% among 270,000; note: potency is the fitted concentration of half-maximal effect; % is set by controls: 0 for no effect and ±100 for the full control effect
Target sequence (P51570 whole entry, looked up): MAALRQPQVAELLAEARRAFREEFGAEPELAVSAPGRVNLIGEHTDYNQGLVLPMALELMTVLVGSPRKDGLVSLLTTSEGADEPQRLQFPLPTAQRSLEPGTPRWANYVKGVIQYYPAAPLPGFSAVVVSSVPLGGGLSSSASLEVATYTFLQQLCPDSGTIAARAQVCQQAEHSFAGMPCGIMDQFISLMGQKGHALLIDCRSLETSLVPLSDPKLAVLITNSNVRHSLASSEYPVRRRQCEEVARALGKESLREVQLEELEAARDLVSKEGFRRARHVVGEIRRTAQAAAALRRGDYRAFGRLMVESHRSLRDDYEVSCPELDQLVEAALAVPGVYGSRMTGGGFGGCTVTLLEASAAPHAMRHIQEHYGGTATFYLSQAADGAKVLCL
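Compounds were pin-transferred into ATP buffer (35 uM final), then GALK plus galactose (5 nM, 100 uM final) was added. After 1 h at room temperature, Kinase-Glo Plus was added and luminescence read after 10 min.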
Starred values were filed as active, the others as inactive; ? = inconclusive; nt = no result shown; [ ] = dose if it differs, or a comment. Unless noted, calls come from the whole dose curve; as a rule, active = well fitted curve in the direction sought with a large enough effect; inconclusive = small, poorly fitted or top-dose-only effect, or another doubt; inactive = no such curve, though single readings can be large; an effect the other way counts as inactive or inconclusive.

SMILES | PINK1 expr mod | TrxR1 substrate | TrxR1 inh | miR-21 reporter | GALK inh
CCn1cc(/C=C/c2cc[n+](C)cc2)c2ccccc21 | 28.2µM* | -10.4% | -7.9% | ? | 2.3%
NC(=O)c1c(N)sc2c1CCC2 | 1.9% | -6.2% | 50.1µM* | -1.9% | 2.5%
C=CCn1c(C)c(/C=C/c2cc[n+](C)cc2)c2ccccc21 | ? | -10.5% | 0.1% | ? | -7.8%
O=C1c2ccccc2C(=O)C1c1ccnc2ccccc12 | 0.7% | 7.4%[57.1 µM] | 2.9%[57.1 µM] | -24.3% | 2.9%
Nc1sc2c(c1C(=O)NC1CCS(=O)(=O)C1)CCC2 (stereo not drawn) | 2.8% | 8.7%[57.1 µM] | 25.1µM* | -3.1% | -3.3%
CO[C@H]1[C@H](NC(=O)c2ccsc2)c2ccccc2C12CCN(Cc1c(O)ccc3ccccc13)CC2 | 0.5% | nt | nt | nt | nt
O=C(NCCc1ccncc1)c1cnn(-c2ncc3c(n2)-c2ccccc2CCC3)c1C1CC1 | 0.4% | nt | nt | nt | nt
CC(=O)c1cccc(NC(=O)Nc2sc3nc4n(c(=O)c3c2C)CCC(C)CC4)c1 (stereo not drawn) | -0.2% | -6.2% | 4.5% | 2.7% | nt
CCc1ccccc1NNC(=O)c1sccc1Cl | 0.5% | 4.6% | -15.1% | nt | nt
CCOc1ccc(N(C)C(CNS(=O)(=O)c2ccccc2)c2ccccc2)cc1 (stereo not drawn) | 2.6% | -4.7% | 12.7% | ? | nt
Cc1ccc(S(=O)(=O)c2ncccc2[N+](=O)[O-])cc1 | -2.5% | -0.7%[57.1 µM] | 2µM* | ? | 1.5%
O=C(NC1CCC(n2cc(C(=O)NC3CC3)nn2)CC1)C(=O)c1ccccc1 (stereo not drawn) | 0.0% | nt | nt | nt | nt
NC(=O)c1c(N)sc2c1CCCCC2 | 1.1% | -1.5% | -21.9% | -15.3% | -0.1%
CCN1CCOC(=O)C1CC(=O)Nc1ccc(Br)cc1 (stereo not drawn) | 1.2% | 6.6%[11.4 µM] | 70.8µM* | -33.6% | nt
CCCCN(CCCC)CC(O)c1cc(Cl)cc2c1-c1ccc(Cl)cc1C2=Cc1ccc(Cl)cc1 (stereo not drawn) | 2.1% | 6.7% | -6.6% | nt | nt
CCOC(=O)c1[nH]c(=O)[nH]c1COC(=O)c1cc2ccccc2o1 | -0.3% | 0.7% | 3.16µM* | 0.1% | 2.6%
CCN(CC)c1ccc(CN(C(=O)c2cc(=O)c3ccccc3o2)C2CCS(=O)(=O)C2)cc1 (stereo not drawn) | 1.1% | -8.4% | -0.6% | -1.9% | nt
CC1CN(C(=O)CCC(=O)NCc2ccc(F)cc2)c2cc(Cl)ccc2O1 (stereo not drawn) | 0.9% | 4.3% | 5.9% | 8.8% | nt
CC(C)n1cc(/C=C/c2cc[n+](C)cc2)c2ccccc21 | 39.8µM* | -7.7% | -9.0% | ? | 1.6%
Cc1ccccc1Oc1cc(-n2ncc(Cl)c(Cl)c2=O)ncn1 | 2.3% | 3.4% | 0.794µM* | ? | -5.6%
O=C(Cn1c(=O)n(-c2ccc(Cl)cc2)c(=O)c2oc3ccccc3c21)Nc1ccccc1 | 1.2% | 3.0% | 10.6% | -35.2% | nt
COc1cc(C(=O)OCCNC(=O)c2cccnc2)cc(OC)c1OC | 0.5% | 2.7%[57.1 µM] | -6.7% | nt | nt
Cc1cc(C)c(OCC(=O)OCCNC(=O)c2cccnc2)c(C)c1 | 1.2% | -3.2% | 50.1µM* | -3.3% | 0.4%
O=C(NCCc1ccccc1)C(c1cccs1)N(C(=O)CCl)c1ccc(Cl)cc1 (stereo not drawn) | -2.1% | 2.3% | 3.16µM* | ? | -3.1%
CCN1CCOC(=O)C1CC(=O)Nc1cc(C)ccc1OC (stereo not drawn) | -1.5% | 5.2%[11.4 µM] | 11.2µM* | -24.0% | nt
O=C(NCCc1ccccc1)C(c1cccs1)N(C(=O)c1csnn1)C1CC1 (stereo not drawn) | 1.0% | 12.5% | 23.8% | -6.9% | 2.8%
C=Cc1ccc(CN2C(=O)N(c3cccc(Cl)c3)S(=O)(=O)c3ccccc32)cc1 | 1.0% | 2.0%[57.1 µM] | 25.6%[57.1 µM] | 8.4% | nt
Cn1nnnc1SCCCNCc1cccc(OCc2ccc(F)cc2)c1 | 2.5% | -12.1% | -11.7% | 26.0% | nt
